Nrf2 inh – Nrf2 qHTS screen for inhibitors | A549 ARE-Fluc reporter, luciferase luminescence, 18-24 h | Potency, µM (titrated, usually from 46 µM), for the others: at the highest dose activity change, negative = inhibition, hits mostly inhibitors | hit rate 2.1% among 360,000 | AID 504444, 2011; also: potency is read from the fitted curve at half-maximal effect; % is scaled to controls: 0 for no effect and ±100 for the full control effect; nearly all actives have a fitted effect of over 60% in size
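A549 ARE_Fluc cells (5000/well, 5% FBS OPTI-MEM) pre-incubated 2 h, then treated with compounds 18-24 h at 37C/5% CO2 in concentration-response. CellTiter-Fluor viability read first; BugLite luciferase luminescence after 15 min at room temperature gives Nrf2 activity.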
A549 tox – Nrf2 qHTS screen for inhibitors: counterscreen for cytotoxicity | AID 504648, 2011 | hit rate 0.16% among 390,000 | Potency, µM (titrated, usually from 46 µM), inactives show at the highest dose activity change, negative = cytotoxicity, actives largely listed as inhibitors | A549 ARE-Fluc cells, CellTiter-Fluor viability, 18-24 h; also: potency is read from the fitted curve at half-maximal effect; % is scaled to controls: 0 for no effect and ±100 for the full control effect
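A549 ARE_Fluc cells in 5% FBS OPTI-MEM were exposed to compounds in concentration-response for 18-24 h at 37 deg C. Viability was read by CellTiter-Fluor fluorescence (Ex 405/Em 525) after 30 min, before the luciferase read.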
miR-21 act – qHTS Assay for Modulators of miRNAs and/orActivators of miR-21; HeLa miR-21 FLuc reporter, luciferase, 48 h; Potency, µM (top dose mostly 38.3 µM), for inactives: top-dose activity change, positive = activation, usual class: activators; 340,000 tested, under 10 active; AID 2288, 2010;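 also: % of control where 0% means no effect; miR-21 action dims this reporter so a rising signal means less miR-21 action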
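HeLa cells endogenously expressing miR-21, stably carrying CMV-driven firefly luciferase with a downstream miR-21 binding site, 2000 cells/well. Titrations up to approximately 40 uM, 48 hours; luciferase luminescence read.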
ClpP mod – qHTS Assay for Activators of ClpP; ATP-dependent Clp protease proteolytic subunit (Bacillus subtilis (strain 168)), P80244; purified B. subtilis ClpP, FRET peptide cleavage, 20 min; Potency, µM (highest dose often 57.5 µM), for inactives: top-dose activity change, negative = active; hit rate 1.9% among 340,000; AID 651965, 2013; active = well fitted falling curve with a large enough effect; inconclusive = small, poorly fitted or top-dose-only effect; inactive = no such curve, though single readings can be large or run the other way; also: potency is read from the fitted curve at half-maximal effect; the source files actives as falling curves though it sought activators and does not explain the sign; nearly all actives have a fitted effect of over 65% in size
Target sequence (P80244 whole entry, looked up): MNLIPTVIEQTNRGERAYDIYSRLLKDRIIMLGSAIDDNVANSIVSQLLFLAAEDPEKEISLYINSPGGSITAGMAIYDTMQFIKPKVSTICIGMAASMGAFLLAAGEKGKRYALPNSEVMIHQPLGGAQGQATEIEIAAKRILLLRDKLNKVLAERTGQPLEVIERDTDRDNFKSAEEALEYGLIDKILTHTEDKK
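FRET quenching reversal measured ClpP activation: 10 microg/mL B. subtilis ClpP at pH 8 with the FRET-FV decapeptide, read at 430 nm after 320 nm excitation. The 20-min minus 0-min signal was scaled between DMSO/no-enzyme wells and ADEP (5.8 microM final).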
Nrf2 ARE act – qHTS of Nrf2 Activators; hit rate 0.31% among 410,000; Potency, µM (titrated, usually from 46.1 µM), for the others: at the highest dose activation, actives largely listed as activators; AREc32 ARE-luciferase reporter (MCF7-derived line), luminescence, 24 h; AID 624171, 2012; also: potency is read from the fitted curve at half-maximal effect; % of control where 0% means no effect; nearly all actives have a fitted effect of over 65% in size
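Each well held 1000 AREc32 cells, which were incubated with compound for 24 hr at 37 deg C after overnight attachment, and ARE reporter activity was quantified by firefly luciferase luminescence.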
p53 reactivation – qHTS assay for re-activators of p53 using a Luc reporter. H1299 p53-A138V BP100-luciferase reporter, luminescence, 24 h. Potency, µM (titrated, usually from 92.2 µM), for inactives: at the highest dose activity change, positive = activation, actives largely listed as activators. hit rate 0.063% among 320,000; also: potency is read from the fitted curve at half-maximal effect; % of control where 0% means no effect; nearly all actives have a fitted effect of over 45% in size
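H1299 (p53-null), stable ts p53-A138V + BP100-Luc; 1000 cells/well, Opti-MEM/10% FBS; cpd 4 pt, 1:5; 24 h, 37 deg C, 5% CO2; detection reagent 10 min RT; luminescence.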
* hit, by the source's call; ? = inconclusive; / = not tested or not shown; [ ] = another dose, or the depositor's remark. Sampled rows, rich in hits. Any-hit rate of the full collection: about 3.7%. Unless noted, calls follow the shape of the dose curve; as a rule, active = well fitted curve in the direction sought with a large enough effect; inconclusive = small, poorly fitted or top-dose-only effect, or another doubt; inactive = no such curve, though single readings can be large; an effect the other way counts as inactive or inconclusive.

SMILES	Nrf2 inh	A549 tox	miR-21 act	ClpP mod	Nrf2 ARE act	p53 reactivation
Cc1cc2nc(-c3ccc(SCC(=O)N4CCOCC4)nc3)[nH]c2cc1C	/	-1%	8%	3.2µM*	-1%	-4%
Cc1cccc(-c2nc(CN3CCCC(C(=O)N4CCN(c5cc(Cl)ccc5C)CC4)C3)c(C)o2)c1 (stereo not given)	8%	1%	22%	-12%	2%	/
O=C(CSc1nccc(-c2cccs2)n1)Nc1cccc(Cl)c1	?	-4%	-2%	/	?	-4%
O=C(Cn1c(COc2ccccc2)nc2ccccc21)Nc1cc(Cl)ccc1Cl	18µM*	?	2%	-2%	-1%	4%
O=C(N/N=C/c1ccc(O)cc1O)c1ccncc1	12µM*	-17%	17%	1%	-1%	14%
O=C(c1ccc(CS(=O)Cc2cccc(Cl)c2)o1)N1CCN(c2ccc(F)cc2)CC1 (stereo not given)	/	/	/	-2%	0%	/
O=C(CSc1ccc(-c2nc3ccccc3[nH]2)cn1)Nc1ccc2c(c1)OCCO2	?	-8%	-17%	25µM*	1%	?
Cc1ccc(C)c(Nc2nc3nonc3nc2N2CCOCC2)c1	12%	1%	-4%	1%	0%	-4%
Cc1cccc(NC(=O)CN2C(=O)C(c3ccc(F)cc3)=NC23CCCCCC3)c1	-24%	-18%	-9%	0%	0%	/
CCCc1cc(N2CCN(c3ccccn3)CC2)n2nc(C)c(-c3ccccc3)c2n1	-34%	9%	-2%	28µM*	0%	-5%
CC1(C)CCC(=NNC(N)=S)CC1	5%	17%	/	-4%	7%	/
COc1cc2c(-c3cc(Br)ccc3O)nc3c(c(C)nn3-c3ccccc3)c2cc1OC	-12%	-6%	-6%	?	-1%	/
CCCCn1c(N)c(N(CC(C)C)C(=O)COC(=O)c2ccccc2NCCO)c(=O)[nH]c1=O	3%	1%	/	16µM*	0%	-2%
Cc1ccc(CNC(=S)Nc2ccc3c(c2)c(=O)n(C)n3Cc2cccc(C(F)(F)F)c2)cc1	/	/	/	5%	0%	/
COc1ccc(CCNC(=O)c2ccc3c(c2)c(C)c(C)n3Cc2ccccc2)c(OC)c1OC	?	-13%	-18%	?	0%	/
O=C1Nc2ccccc2Oc2cc([N+](=O)[O-])cc(Oc3ccccc3)c21	?	0%	-8%	3%	8%	10%
CCC(=O)c1ccc(OCC(=O)Nc2nc(-c3cccnc3)cs2)cc1	10%	4%	/	32µM*	0%	-11%
O=C(COC(=O)C1(c2ccccc2F)CCCC1)NC1CCS(=O)(=O)C1 (stereo not given)	9%	0%	3%	28µM*	0%	-8%
COc1ccc(-c2cc3ccccc3oc2=O)cc1NC(=O)c1ccc([N+](=O)[O-])o1	?	-14%	-14%	1%	6.3µM*	5%
CCC(=O)c1ccc(OCC(=O)Nc2nc(C)cs2)cc1	?	0%	/	0%	3%	15%
CCOc1ccccc1NC(=O)N1CC(CC)Oc2ccccc21 (stereo not given)	5%	-3%	3%	-1%	8%	/
CCN(CC)c1nc2ccccc2nc1C(=O)Nc1ccc(C(C)=O)cc1	/	-2%	29%	0%	-1%	/
O=C(N/N=C/c1cn(-c2ccccc2)nc1-c1cccs1)c1ccc(Cl)cc1	?	-17%	24%	32µM*	4%	15%
COc1ccccc1-c1c(C)nn2c(N3CCN(c4ccccc4)CC3)cc(C)nc12	/	-13%	0%	0%	0%	/
C/C(=N\Nc1nccnc1Cl)c1ccc(Cl)c(Cl)c1	?	2%	-46%	-2%	14µM*	6%
SMILES	Nrf2 inh	A549 tox	miR-21 act	ClpP mod	Nrf2 ARE act	p53 reactivation
CCOC(=O)c1snc2c(=O)[nH]cnc12	-17%	0%	-1%	28µM*	0%	-1%
CCOC(=O)c1cnc(-n2nc(C)cc2C)nc1NNc1nc(-c2ccccc2)cc(-c2ccccc2)n1	8.2µM*	?	-1%	-2%	0%	15%
COC(=O)Nc1nc2c(C)cccc2s1	18%	-2%	-29%	1%	?	14%
COc1cc(OC)c(-c2nnc(-c3ccc(OC)c(OC)c3OC)o2)cc1OC	/	-1%	-15%	28µM*	4%	-16%
CCCOc1ccc(CNC(=O)CCCN2C(=O)CSc3c2c(C)nn3-c2ccccc2)cc1	-12%	-3%	10%	-1%	-1%	/
Cc1ccc2c(c1)-c1c(cnc3cc(-c4ccc(Cl)cc4)nn13)CO2	3%	1%	-7%	18µM*	0%	/
Cc1cc(=O)[nH]c(SCC(=O)N2CCCC2)n1	1%	-6%	/	22µM*	-3%	4%
O=C(CSc1n[nH]c(-c2ccc(S(=O)(=O)NC3CCCCC3)cc2)n1)N1CCCC1	16µM*	-13%	4%	1%	0%	6%
Cc1cccc(N2CCN(C(=O)CSCc3ccc(F)cc3)CC2)c1C	/	-1%	-13%	-1%	0%	/
CC(=O)N1c2ccc(S(=O)(=O)N3CCC(C(=O)Nc4cccc(Cl)c4C)CC3)cc2CC1C (stereo not given)	?	-1%	11%	0%	0%	/
CCOC(=O)N1CCN(CC(O)COc2ccc(CC)cc2)CC1 (stereo not given)	-8%	-2%	-4%	0%	0%	1%
COc1cccc(-c2cc(C(F)(F)F)nc(NCc3ccc(F)cc3)n2)c1	6%[9.27 µM]	1%	6%	28µM*	2%	/
O=C(Cc1ccc(S(=O)(=O)N2CCOCC2)s1)Nc1ccc(S(=O)(=O)N2CCCCC2)cc1	21µM*	-2%	/	-4%	6%	-4%
CCn1c(CN2CCC(C)CC2)nc2cc(NC(=O)COc3ccc(Cl)c(C)c3)ccc21	15µM*	?	?	3%	1%	/
CC(=O)NC(c1ccccc1)c1cc([N+](=O)[O-])c2cccnc2c1O (stereo not given)	15µM*	?	1%	/	-1%	10%
Cc1ccc(-n2ncc3c(SCc4cccc(C)c4)ncnc32)cc1	5%	1%	-46%	28µM*	0%	11%
COc1ccc(-c2cc3ccccc3oc2=O)cc1NC(=O)c1ccc(Br)o1	?	-15%	-26%	-28%	3%	16%

Bioassay records as filed in PubChem.
